# Experimental data: PubChem BioAssay (NCATS)
# Records with an inconclusive call do not appear. Calls of active or inactive are those of the source. Calls come from the whole dose curve; as a rule, active = well fitted curve in the direction sought with a large enough effect; inconclusive = small, poorly fitted or top-dose-only effect, or another doubt; inactive = no such curve, though single readings can be large; an effect the other way counts as inactive or inconclusive. Starred links: 1 amine or outer side, 2 acyl side, 3 side chain; linkers in the order of their positions; H or OH if unused. Positions of bridges follow the written chain, without caps; N, C: chain ends. Non-standard residues stand in square brackets, D forms with d. Residues, ends and D or L forms follow the SMILES beside them. Chains are numbered I, II in the order given. Actinocin(9to1) = Cc1c2oc3c(C)ccc(C(=O)[*:1])c3nc-2c(C(=O)[*:2])c(N)c1=O; NMeV = CN[CH](C(=O)O)C(C)C; Sar = CNCC(=O)O
# Assays:
# [1] = qHTS of pediatric cancer cell lines to identify multiple opportunities for drug repurposing: Primary screen for RD cells (AID 1347104); note: nearly all actives have a fitted effect of over 55% in size
# Summary of the method: (§1)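 Phenotypic viability qHTS, 48 h compound exposure, CellTiter-Glo luminescence read-out; multi-concentration dosing so that potency and efficacy derive directly from the primary screen's curves.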
# [2] = qHTS of pediatric cancer cell lines to identify multiple opportunities for drug repurposing: Primary screen for MG 63 (6-TG R) cells (AID 1347105); note: nearly all actives have a fitted effect of over 50% in size
# Summary of the method: as §1
# [3] = qHTS of pediatric cancer cell lines to identify multiple opportunities for drug repurposing: Primary screen for Rh30 cells (AID 1347107); note: nearly all actives have a fitted effect of over 75% in size
# Summary of the method: (§2)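 Viability after 48 h compound treatment at 37C, 500-1,000 cells/well, read as ATP luminescence with CellTiter-Glo. Primary screens used 11-point (MIPE, 0.78 nM-46 µM) or 8-point (NPC, 0.59 nM-46 µM) final concentrations; follow-up screens used 11-point dilutions.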
# [4] = qHTS of pediatric cancer cell lines to identify multiple opportunities for drug repurposing: Primary screen for Rh41 cells (AID 1347108); note: nearly all actives have a fitted effect of over 70% in size
# Summary of the method: as §1
# [5] = qHTS of pediatric cancer cell lines to identify multiple opportunities for drug repurposing: Primary screen for control Hh wild type fibroblast cells (AID 1347106); note: nearly all actives have a fitted effect of over 55% in size
# Summary of the method: as §2
# [6] = qHTS of pediatric cancer cell lines to identify multiple opportunities for drug repurposing: Confirmatory screen for A673 cells (AID 1347110); note: nearly all actives have a fitted effect of over 65% in size
# Summary of the method: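 Concentration-response curves came straight from titrations: 11 points (0.78 nM to 46 µM) for MIPE and several concentrations (0.59 nM to 46 µM) for NPC in primary, 11 points in follow-up. Readout: ATP luminescence at 48 h.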
# [7] = qHTS of pediatric cancer cell lines to identify multiple opportunities for drug repurposing: Confirmatory screen for SK-N-MC cells (AID 1347111);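 note: cells exposed to compound for 48 h before the readout; nearly all actives have a fitted effect of over 70% in size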
# Summary of the method: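 SK-N-MC cells at 500-1,000 cells/well in growth media were pre-incubated 5 h, then exposed to compounds at 11-point dilutions for 48 h at 37 degrees C, 5% CO2. Viability was read as CellTiter-Glo luminescence.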
# [8] = qHTS of pediatric cancer cell lines to identify multiple opportunities for drug repurposing: Confirmatory screen for BT-12 cells (AID 1347112); note: nearly all actives have a fitted effect of over 55% in size
# Summary of the method: as §2
# [9] = qHTS of pediatric cancer cell lines to identify multiple opportunities for drug repurposing: Confirmatory screen for NB1643 cells (AID 1347109); note: nearly all actives have a fitted effect of over 45% in size
# Summary of the method: as §2
# Potency is the fitted concentration of half-maximal effect.
smiles,measurement,setting,value
CC(C)(C)[N+]([O-])=Cc1ccc(S(=O)(=O)O)cc1S(=O)(=O)O,Potency,[1],inactive
same,Potency,[2],inactive
same,Potency,[3],inactive
same,Potency,[4],inactive
NC(=NCCCCCCN=C(N)N=C(N)Nc1ccc(Cl)cc1)N=C(N)Nc1ccc(Cl)cc1,Potency,[1],11.8 µM (active)
same,Potency,[2],14.8 µM (active)
same,Potency,[5],8.33 µM (active)
same,Potency,[3],4.69 µM (active)
same,Potency,[4],7.43 µM (active)
CC(C)c1cnn2c(NCc3ccccc3)cc(NCCCCCCN)nc12,Potency,[1],18.7 µM (active)
same,Potency,[2],5.9 µM (active)
same,Potency,[4],7.43 µM (active)
Cn1cc(C2=C(c3c4n(c5ccccc35)CCC(CN)C4)C(=O)NC2=O)c2ccccc21 (stereo unspecified),Potency,[1],29.6 µM (active)
same,Potency,[5],inactive
same,Potency,[4],23.5 µM (active)
C[C@H]1C[C@H]2[C@@H]3CCC4=CC(=O)C=C[C@]4(C)[C@@H]3C(=O)C[C@]2(C)[C@@]1(O)C(=O)CO,Potency,[1],inactive
same,Potency,[2],inactive
same,Potency,[5],inactive
same,Potency,[3],inactive
same,Potency,[4],inactive
Cc1cc(Nc2ncc3c(n2)N(C)C(=O)N(c2cc(NC(=O)c4cccc(C(F)(F)F)c4)ccc2C)C3)n(C)n1,Potency,[1],0.418 µM (active)
same,Potency,[2],0.59 µM (active)
same,Potency,[5],0.743 µM (active)
same,Potency,[6],0.414 µM (active)
same,Potency,[7],0.369 µM (active)
COc1cc(C(C)C)c(Oc2cnc(NC(CO)CO)nc2N)cc1I,Potency,[5],inactive
same,Potency,[3],inactive
Cn1cc(C=CC(=O)c2cccc(F)c2)cc1C=CC(=O)NO,Potency,[2],inactive
same,Potency,[5],inactive
same,Potency,[3],inactive
N#CC(=Cc1ccc(O)c(O)c1)C(=O)NCc1ccccc1,Potency,[5],inactive
N=c1ccn2c(n1)O[C@H]1[C@@H](O)[C@@H](CO)O[C@H]12,Potency,[2],inactive
C[C@H](NC(=O)C(C#N)=Cc1cccc(Br)n1)c1ccccc1,Potency,[1],33.2 µM (active)
same,Potency,[3],23.5 µM (active)
same,Potency,[4],23.5 µM (active)
Cc1cc(C(=O)NOCCO)c(Nc2ccc(I)cc2F)n(C)c1=O,Potency,[5],inactive
same,Potency,[3],inactive
same,Potency,[4],inactive
COc1ccc(C=Cc2cc(OC)c(OC)c(OC)c2)cc1NC(=O)[C@H](N)CO,Potency,[1],0.0066 µM (active)
same,Potency,[3],inactive
same,Potency,[6],0.104 µM (active)
same,Potency,[7],0.117 µM (active)
same,Potency,[8],0.117 µM (active)
C=CC(=O)Nc1cc(NC(=O)c2ccc(C)c(NC(=O)c3ccno3)c2)cc(C(F)(F)F)c1,Potency,[4],20.9 µM (active)
C=CCNc1c(O)cc2c(O)c1C[C@@H](C)C[C@H](OC)[C@@H](O)[C@@H](C)C=C(C)[C@H](OC(N)=O)[C@@H](OC)C=CC=C(C)C(=O)N2,Potency,[1],0.264 µM (active)
same,Potency,[3],inactive
same,Potency,[4],2.35 µM (active)
COc1cc(OC)c(NC(=O)Nc2cc(C)on2)cc1Cl,Potency,[2],inactive
same,Potency,[5],inactive
same,Potency,[3],inactive
CCCNC(=O)[C@H]1O[C@H]1C(=O)N[C@H](C(=O)N1CCC[C@@H]1C(=O)OC)C(C)CC (stereo partly specified),Potency,[1],10.5 µM (active)
same,Potency,[3],18.7 µM (active)
same,Potency,[4],7.43 µM (active)
O=c1ccn([C@@H]2O[C@H](CO)[C@H](O)[C@@H]2F)c(=O)[nH]1,Potency,[2],inactive
CC[C@H]1OC(=O)[C@H](C)[C@@H](O[C@H]2C[C@@](C)(OC)[C@@H](O)[C@H](C)O2)[C@H](C)[C@@H](O[C@@H]2O[C@@H](C)C[C@H](N(C)C)[C@@H]2O)[C@](C)(O)C[C@@H](C)C(=O)[C@H](C)[C@@H](O)[C@]1(C)O,Potency,[2],inactive
same,Potency,[5],inactive
same,Potency,[3],inactive
same,Potency,[4],inactive
CN(CC(=O)N(Cc1ccc(C2CCCCC2)cc1)c1ccc(C(=O)O)c(O)c1)S(=O)(=O)c1c(F)c(F)c(F)c(F)c1F,Potency,[1],37.2 µM (active)
same,Potency,[5],inactive
same,Potency,[4],23.5 µM (active)
same,Potency,[9],26.1 µM (active)
same,Potency,[6],13.1 µM (active)
same,Potency,[8],inactive
N#CC(=C(N)Sc1ccc(N)cc1)c1ccccc1C(F)(F)F,Potency,[2],inactive
same,Potency,[3],inactive
CC(C)n1cnc2c(NCCc3ccc(O)cc3)nc(-c3csc4ccccc34)nc21,Potency,[2],18.7 µM (active)
same,Potency,[5],inactive
same,Potency,[3],18.7 µM (active)
same,Potency,[4],11.8 µM (active)
COc1cc2c(cc1O)CCC1C2CC[C@@]2(C)C1CC[C@@H]2O (stereo partly specified),Potency,[5],inactive
same,Potency,[3],inactive
COc1cccc2c1C(=O)c1c(O)c3c(c(O)c1C2=O)C[C@@](O)(C(=O)CO)C[C@@H]3O[C@H]1C[C@H](N)[C@H](OC2CCCCO2)[C@H](C)O1 (stereo partly specified),Potency,[3],inactive
same,Potency,[9],1.65 µM (active)
same,Potency,[6],2.61 µM (active)
same,Potency,[7],0.737 µM (active)
same,Potency,[8],10.4 µM (active)
O=C(NCc1ccccc1)[C@H](Cc1ccccc1)NC(=O)[C@@H]1O[C@@H]1C(=O)NCCc1ccc(O)cc1,Potency,[2],inactive
same,Potency,[5],inactive
same,Potency,[3],inactive
same,Potency,[4],inactive
same,Potency,[6],10.4 µM (active)
same,Potency,[8],inactive
CC(C)(C)c1nc2c3cc[nH]c(=O)c3c3cc(F)ccc3c2[nH]1,Potency,[2],inactive
COC(=O)C=CC(=O)OC,Potency,[2],0.235 µM (active)
same,Potency,[4],23.5 µM (active)
same,Potency,[6],inactive
same,Potency,[7],3.29 µM (active)
Cn1c(Nc2ccc(C(F)(F)F)cc2)nc2cc(Oc3ccnc(-c4ncc(C(F)(F)F)[nH]4)c3)ccc21,Potency,[1],4.18 µM (active)
same,Potency,[3],inactive
same,Potency,[9],20.8 µM (active)
same,Potency,[7],7.37 µM (active)
CC1=C(C(=O)Nc2cc3cn[nH]c3cc2F)C(c2ccc(Cl)cc2F)N=C(c2ccnc(Cl)c2)N1 (stereo unspecified),Potency,[5],inactive
same,Potency,[3],inactive
CCc1c(O)cc(O)c(C(=O)c2ccc(OCCN3CCOCC3)c(OC)c2)c1CC(=O)N(CCOC)CCOC,Potency,[1],0.526 µM (active)
same,Potency,[4],1.18 µM (active)
Cn1cc(-c2cnn3c(N)c(Br)c([C@H]4CCCNC4)nc23)cn1,Potency,[1],1.05 µM (active)
same,Potency,[3],inactive
same,Potency,[4],2.35 µM (active)
same,Potency,[9],1.85 µM (active)
same,Potency,[6],14.7 µM (active)
same,Potency,[7],0.827 µM (active)
same,Potency,[8],inactive
CC(=O)ON=C1C(c2c(O)[nH]c3cc(Br)ccc23)=Nc2ccccc21,Potency,[1],6.62 µM (active)
same,Potency,[5],inactive
same,Potency,[4],2.96 µM (active)
same,Potency,[9],16.5 µM (active)
same,Potency,[6],7.37 µM (active)
same,Potency,[7],8.27 µM (active)
same,Potency,[8],18.5 µM (active)
CCn1c(=O)c2c(nc(C=Cc3ccc(OC)c(OC)c3)n2C)n(CC)c1=O,Potency,[2],inactive
same,Potency,[3],inactive
CC(=O)O[C@]1(C(C)=O)CC[C@H]2[C@@H]3C=C(C)C4=CC(=O)CC[C@]4(C)[C@@H]3CC[C@@]21C,Potency,[3],inactive
O=C1NC(=O)[C@@H](c2cn3c4c(cccc24)CCC3)[C@H]1c1c[nH]c2ccccc12,Potency,[1],0.235 µM (active)
same,Potency,[3],inactive
same,Potency,[6],2.33 µM (active)
same,Potency,[7],0.928 µM (active)
"Cc1c2oc3c(C)ccc(C(=O)NC4C(=O)NC(C(C)C)C(=O)N5CCCC5C(=O)N(C)CC(=O)N(C)C(C(C)C)C(=O)OC4C)c3nc-2c(C(=O)NC2C(=O)NC(C(C)C)C(=O)N3CCCC3C(=O)N(C)CC(=O)N(C)C(C(C)C)C(=O)OC2C)c(N)c1=O (stereo unspecified) (I: TVP[Sar][NMeV] / II: TVP[Sar][NMeV]; ester I:1-I:C, II:1-II:C; linker I:N-II:N via Actinocin(9to1); configuration not given here)",Potency,[1],0.001 µM (active)
same,Potency,[4],0.001 µM (active)
same,Potency,[9],inactive
same,Potency,[6],0.0147 µM (active)
same,Potency,[7],0.0074 µM (active)
same,Potency,[8],0.0293 µM (active)
COc1cc(CCc2cc(NC(=O)c3ccc(N4C[C@@H](C)N[C@@H](C)C4)cc3)n[nH]2)cc(OC)c1,Potency,[5],33.2 µM (active)
same,Potency,[3],18.7 µM (active)
same,Potency,[4],5.9 µM (active)
Cc1cc(-c2nnc3n2CCCCC3)c(C)n1-c1ccccc1,Potency,[2],inactive
same,Potency,[4],inactive
CN1CCCN(C(=O)c2cccc(-c3ccc(C=C4C(=O)Nc5ccc(Cl)cc54)o3)c2)CC1,Potency,[1],33.2 µM (active)
same,Potency,[3],18.7 µM (active)
same,Potency,[4],18.7 µM (active)
O=C(O)CCCCC(CCSCc1ccccc1)SCc1ccccc1 (stereo unspecified),Potency,[5],inactive
CC(=CC(=O)Nc1ccccc1C(=O)O)c1ccc2ccccc2c1,Potency,[2],inactive
CCc1nc(-c2cccc(C)c2)c(-c2ccnc(NC(=O)c3ccccc3)c2)s1,Potency,[5],inactive
C=C(C)[C@@H]1CC[C@]2(C(=O)O)CC[C@]3(C)[C@H](CC[C@@H]4[C@@]5(C)CC[C@H](O)C(C)(C)[C@@H]5CC[C@]43C)[C@@H]12,Potency,[2],inactive
same,Potency,[5],inactive
C[C@H](NC(=O)Cc1cc(F)cc(F)c1)C(=O)N[C@H](C(=O)OC(C)(C)C)c1ccccc1,Potency,[5],inactive
same,Potency,[3],inactive
N#Cc1c(NC(=O)c2cccc3ccccc23)sc2c1CCCC2,Potency,[6],0.414 µM (active)
same,Potency,[7],0.369 µM (active)
same,Potency,[8],2.33 µM (active)
Oc1ccc(-c2ccc(-c3cc(Nc4cccc(CNC5CC5)c4)n[nH]3)cc2)c(O)c1,Potency,[5],inactive
same,Potency,[4],14.8 µM (active)
same,Potency,[6],2.33 µM (active)
same,Potency,[7],0.827 µM (active)
same,Potency,[8],8.27 µM (active)
